Each structure is given as a SMILES string. Out of some 400,000 compounds screened, about 5,500 (1.4%) were called active. Entries that show only a call come without a potency. About 9% were inconclusive and are not listed. Calls follow the shape of the dose curve; as a rule, active = well fitted cell-killing curve with a large enough effect; inconclusive = small, poorly fitted or top-dose-only effect, or effect the other way; inactive = flat fitted curve, though single readings scatter. For the sample, actives were picked, then their nearest neighbours and some compounds at random.
Potency is read from the fitted curve at half-maximal effect.

The nature of the assay: qHTS assay for MDR1-selective chemotherapeutics: Primary screen using the parental adenocarcinoma cell KB-3-1. Also: nearly all actives have a fitted effect of over 60% in size. The settings on record: KB-3-1 viability, CellTiter-Glo ATP luminescence, 72 h; series mostly up to 46.1 µM. The essentials:
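Multi-concentration cytotoxicity screen in KB-3-1 cells grown in DMEM lacking phenol red with 10% FBS. After 72 h at 37 °C with compound, ATP-dependent luminescence was recorded.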
In the case of `CC(=NNC(=O)c1ccc2nc[nH]c2c1)c1ccc(Br)cc1`, the Potency result was “inactive”. Next, `CNCCCOc1cc2nc(N3CCCN(C)CC3)nc(NC3CCN(C)CC3)c2cc1OC`: “inactive”; `CC(=O)Nc1ccc(NC(=O)c2cc3sccc3n2Cc2ccc(F)cc2)cc1`: “inactive”; `COc1ccc(-c2noc(CSc3nnc(-c4ccccc4)n3-c3ccc(F)cc3)n2)c(OC)c1`: “inactive”. As for `CC1CCCCC1NC(=O)/C(C#N)=C/C=C/c1ccccc1[N+](=O)[O-]` (configuration not stated), the Potency was 5.8 µM (active).

In the case of `O=C(NCC(c1ccco1)S(=O)(=O)c1cccs1)c1ccc(F)cc1` (configuration not stated), the Potency entry was “inactive”.

As for `COc1ccc(NC(=S)SC)cc1OC`, the Potency entry was “inactive”. To `CCOC(=O)c1cc2c(ccn2C)n1CC(=O)N1CCC(C)CC1` belongs 23.1 µM (active); to `COc1cc(C(=O)N(Cc2ccc(C(C)C)cc2)C2CCS(=O)(=O)C2)cc(OC)c1OC` (configuration not stated), “inactive”; to `CCc1nc(N2CCN(C(C)=O)CC2)c2c3c(sc2n1)CCCC3`, “inactive”. Take `Cc1ccc(CN2CCCn3nc(C(=O)NCc4ccccc4Cl)cc3C2=O)cc1`: the Potency entry was “inactive”.

As to `CCOC(=O)C1C(C)C(C(C)(C)C)N(S(=O)(=O)c2ccc(C)cc2)C1c1ccccc1` (configuration not stated), the Potency was 23.1 µM (active). As for `Cc1cccc(NC(=O)CSc2ncc(-c3ccccc3)[nH]2)c1C`, the Potency entry is “inactive”. Next, `Nc1ccccc1N`: “inactive”; `CCCN(CCC)c1c([N+](=O)[O-])c(=O)oc2ccccc12`: “inactive”; `COc1ccccc1CNC(=O)c1ccc(NC(=O)N2CC(C)Sc3ccccc32)cc1` (configuration not stated): “inactive”. Next, `COc1ccccc1NC1=NC(c2ccc(Cl)cc2)N=C(N)N1` (configuration not stated): 3.66 µM (active); `CCC(=O)Nc1cccc(-c2nc3cc(C)ccc3o2)c1`: “inactive”. On to `NC(=O)C1CCN(c2ncc(-c3ccc(Cl)cc3)s2)CC1`, for which the Potency entry is “inactive”. For the molecule `COc1ccc(S(=O)(=O)Nc2cc(C)on2)cc1NC(C)=O`, the Potency result was “inactive”. For `Cc1ccc(C(=O)COC(=O)C(Cc2c[nH]c3ccccc23)NC(=O)c2ccc(Br)cc2)cc1` (configuration not stated), the Potency result is “inactive”.

In the case of `CCOC(=O)c1ccc(NC(=O)Cn2c(=O)cc(C)c3c(C)nn(-c4cccc(F)c4)c32)cc1`, the Potency entry was “inactive”. As for `COc1cc(OC)cc(C(=O)NC(C(=O)N2CCC2)C(C)C)c1` (configuration not stated), the Potency entry is “inactive”. To `COc1cccc(-n2c(SCC(=O)NC3CCCCC3)nc3n[nH]c(C)c3c2=N)c1` belongs 13 µM (active). Consider `CCOC(=O)C1=C(CN2CCc3ccccc32)NC(=O)NC1c1ccc(Cl)cc1` (configuration not stated), for which the Potency result was “inactive”. In the case of `Cc1cccc(OCCSc2nc3ccccc3n2CC(=O)N2CCCCC2)c1C`, the Potency entry is “inactive”. `O=C(NCc1ccccc1Cl)C1=Cc2cc(Br)ccc2OC1`: the Potency result is “inactive”. Next, `Cc1cccc(-n2ccnc2SCC(=O)Nc2cccc3ccccc23)c1C`: “inactive”. To `Nc1cc(N2CCCCCC2)c2nonc2c1[N+](=O)[O-]` belongs 11.6 µM (active); to `CC1(C(=O)NS(=O)(=O)c2ccccc2)CCN1C(=O)C/C=C/c1ccccc1` (configuration not stated), “inactive”; to `COc1cccc(OC)c1C(=O)N1CCN(Cc2ccccc2F)CC1`, “inactive”. `CC1CCN(c2ccc(C(=O)NCc3ccc4c(c3)OCO4)cc2[N+](=O)[O-])CC1`: the Potency result is “inactive”. `CCCc1ccc(OCc2ccc(C(=O)N/N=C/c3cccc([N+](=O)[O-])c3)o2)c(OC)c1`: the Potency is 18.4 µM (active). As for `O=S(=O)(c1ccc(Br)cc1)c1nnn2c1nc(N1CCOCC1)c1sccc12`, the Potency entry is “inactive”. Turning to `CCOC(=O)c1cc2cc(C)ccc2[nH]1`, the Potency entry is “inactive”.

Regarding `Cc1ccc(C(=O)N2CCCC(c3ccccc3)=N2)cc1`, the Potency result is “inactive”. To `O=C(CCl)Nc1cccc(CP(=O)(c2ccccc2)c2ccccc2)c1` belongs 13 µM (active). Turning to `O=C(Nc1ccccc1Cl)N1CCC(CN2CCCCC2)CC1`, the Potency entry is “inactive”.

On to `COCCn1cnc2c1c(=O)n(Cc1ccc(Br)cc1)c(=O)n2Cc1ccccc1`, for which the Potency entry was “inactive”.

As for `CC(=O)c1ccc(NS(=O)(=O)c2ccc(-c3cc(C)no3)s2)cc1`, the Potency result is “inactive”.

Regarding `O=C1CC(c2ccc(F)cc2F)c2cc3c(cc2N1)OCO3` (configuration not stated), the Potency entry is “inactive”. Next, `CCCN(CCC)C(=O)C(Cc1ccccc1)NS(=O)(=O)c1ccc2c(c1)c(=O)n(C)c(=O)n2C` (configuration not stated): “inactive”; `O=[N+]([O-])c1ccc(/C=C/c2ccc3cccnc3c2)cc1`: “inactive”. Take `CCS(=O)(=O)N1CCc2cc(C(=O)N3CCN(c4ccccc4OC)CC3)ccc21`: the Potency was 14.6 µM (active). Regarding `CCOc1cc(C2C(C(=O)OC)=C(C)NC3=C2C(=O)c2ccccc23)ccc1O` (configuration not stated), the Potency entry is “inactive”.

Turning to `CC(C)C1C(=O)N(Cc2cn(CCC3OCCO3)nn2)CCS(=O)(=O)N1Cc1ccc(-c2ccccc2C(F)(F)F)cc1` (configuration not stated), the Potency entry is “inactive”. With `Cc1ccc(C(=O)CSc2nc(-c3ccccc3)nc3c2CCCC3)c(C)c1`, the Potency result was “inactive”. To `CCc1ccccc1NS(=O)(=O)c1ccc2nc(-c3ccccc3)[nH]c2c1` belongs “inactive”.

Consider `COc1ccc(NC(=O)N2CCCn3nc(C)cc32)cc1OC`, for which the Potency result is “inactive”. Next, `COc1ccccc1-c1noc(-c2ccc(NCc3ccccc3)c([N+](=O)[O-])c2)n1`: “inactive”. Next, `O=C(Cn1cnc2c(cnn2-c2ccc(F)cc2)c1=O)NCCc1ccccc1`: “inactive”; `Brc1cccc[n+]1Cc1cccc(C[n+]2ccccc2Br)c1`: “inactive”. With `CCOC(=O)c1cc(-c2ccc(OC)c(S(=O)(=O)Nc3ccc(OC)cc3OC)c2)on1`, the Potency result was “inactive”. For the molecule `Cc1cccc(NC(=S)N2CCC(C(=O)c3ccc(F)cc3)CC2)c1`, the Potency entry was “inactive”. Next, `C/C(=N\Nc1ccc(Cl)nn1)c1ccccc1O`: 14.6 µM (active); `CCn1c(SCC(=O)NC2CC2)nnc1-c1ccccc1OC`: “inactive”. To `CC1=C(C)CC(C(=O)NNC(=O)c2ccccc2O)C(C(=O)O)C1` (configuration not stated) belongs “inactive”. Next, `CCOc1ccc(-c2n[nH]c3c2C(c2ccccc2OC)N(c2ccc(Br)cc2)C3=O)cc1` (configuration not stated): “inactive”; `OCCNc1ncnc2oc(-c3ccco3)c(-c3ccco3)c12`: “inactive”. Consider `CCN1CCN(C(c2ccc(C)cc2)c2c(O)cc(C)n(Cc3ccco3)c2=O)CC1` (configuration not stated), for which the Potency result is “inactive”.

`CC(C)Oc1ccc(NC(=O)c2cc3ccccc3o2)cc1`: the Potency entry is “inactive”. Next, `C[N+](C)(C)CCNC(=O)c1c[nH]c2ccccc12`: “inactive”.

The values above are taken from PubChem BioAssay AID1347075 (National Center for Advancing Translational Sciences (NCATS), 2019).
